Activity calls are given as the source filed them. Calls come from the whole dose curve.
Test: qHTS drug screen for cell cycle checkpoint inhibitors in PARPi-resistant BRCA-mutant ovarian cancer cell lines. (AID 1963452)
Details: PEO1/OlaR viability, CellTiter-Glo luminescence, 96 h, stronger effect = lower value
Excerpt: Women's Malignancies Branch, Center for Cancer Research (CCR),
National Cancer Institute (NCI), National Institutes of Health (NIH), Bethesda, MD
Poly (ADP-ribose) polymerase inhibitors (PARPis) have changed the treatment paradigm in breast cancer gene (BRCA) - mutant high-grade serous ovarian carcinoma (HGSC). However, most patients eventually develop resistance to PARPis, highlighting an unmet need for improved therapeutic strategies. Using high-throughput drug screens, we identified ataxia telangiectasia and rad3-related protein/checkpoint kinase 1 (CHK1) pathway inhibitors as cytotoxic and further validated the activity of the CHK1 inhibitor (CHK1i) prexasertib in PARPi-sensitive and -resistant BRCA-mutant HGSC cells and xenograft mouse models. CHK1i monotherapy induced DNA damage, apoptosis, and tumor size reduction. We then conducted a phase 2 study (NCT02203513) of prexasertib in patients with BRCA-mutant HGSC. The treatment was well tolerated but yielded an objective response rate of 6% (1 of 17; one partial response) in patients with previous PARPi treatment. […] BRCA reversion mutation in previously PARPi-treated BRCA-mutant patients was not associated with resistance to CHK1i.
Among others, 1082 oncology drugs, both approved and investigational, were prioritized based on their status in clinical trial development. […] Drugs with average Z-AUC values less than -1.0 in all three cell lines were classified as "hits" resulting in 151 oncology drug hits. The screen also confirmed cross-resistance between olaparib and other PARPis (rucaparib, niraparib, and talazoparib) in PARPi-resistant PEO1/OlaR and PEO4.
[1] G. L. Lin, K. M. Wilson, M. Ceribelli, B. Z. Stanton, P. J. Woo, S. Kreimer, E. Y. Qin, X. Zhang, J. Lennon, S. Nagaraja, P. J. Morris, M. Quezada, S. M. Gillespie, D. Y. Duveau, A. M. Michalowski, P. Shinn, R. Guha, M. Ferrer, C. Klumpp-Thomas, S. Michael, C. McKnight, P. Minhas, Z. Itkin, E. H. Raabe, L. Chen, R. Ghanem, A. C. Geraghty, L. Ni, K. I. Andreasson, N. A. Vitanza, K. E.Warren, C. J. Thomas, M. Monje, Therapeutic strategies for diffuse midline glioma from high-throughput combination drug screening. Sci. Transl. Med. 11, (2019).
[2] T. M. Yamamoto, A. McMellen, Z. L. Watson, J. Aguilera, R. Ferguson, E. Nurmemmedov, T. Thakar, G. L. Moldovan, H. Kim, D. M. Cittelly, A. M. Joglar, E. P. Brennecke, H. Wilson, K. Behbakht, M. J. Sikora, B. G. Bitler, Activation of Wnt signaling promotes olaparib resistant ovarian cancer. Mol. Carcinog. 58, 1770 - 1782 (2019).
PROTOCOL TABLE (as described by Inglese J, Shamu CE and Guy RK. 2007)
SEQUENCE No. (e.g., 1, 2, 3, etc.); […] (e.g., Cells, Incubation, Reagent, etc.); VALUE; DESCRIPTION.
1; Compounds; 20nL; 1536-well white tissue culture-treated plates.
2; Cells; 5 uL; PEO1, PEO4, and PEO1/OlaR cells at 600 cells per well.
3; Incubation; 96 hr; 37C, 95% humidity, 5% CO2.
4; Reagent; 3 uL; CellTiter-Glo (Promega).
5; Incubation; 15 min; room temperature.
6; Detection; Luminescence, PHERAstar (BMG Labtech) plate reader.
NOTES (numbers refer to Sequence numbers above)
1. MIPE 5.0 compounds were acoustically dispensed by Echo Acoustic Liquid Handler (Beckman Coulter Life Sciences). Each compound was plated at an 11-point concentration range with 1:3 dilution. Bortezomib, a proteasome inhibitor (final concentration, 20 uM), was used as a positive.
2. PEO1, PEO4, and PEO1/OlaR were trypsinized and dispensed in 5 uLof growth medium using a Multidrop Combi dispenser at a density of 600 cells per well to allow compounds to be present during the exponential growth phase.
3. Plates were incubated for 96 hours at standard incubator conditions and covered by a stainless steel gasketed lid to prevent evaporation.
4. Three microliters of CellTiter-Glo (Promega) were added to each well.
5. Plates were incubated at room temperature for 15 min with a stainless-steel lid in place.
6. Luminescence readings were taken using PHERAstar (BMG Labtech). […]

[1] = measured here: PEO1 parental Z-AUC

C[C@]1(C(=O)N(CCCC(=O)O)Cc2cccc(Cl)c2)CCN1C(=O)c1csc2ccccc12
Z-AUC: 0.897 (inactive) | Z-AUC [1]: 0.571 | Z-AUC (measured here: PEO4 Z-AUC): 0.835

CCn1c(N)c(C(=O)NC)c(=O)c2ccc(C#C[C@@](C)(O)COC)nc21
Z-AUC: -0.226 (inactive) | Z-AUC [1]: -0.662 | Z-AUC (measured here: PEO4 Z-AUC): 0.0317

CCc1cc(/C(C)=N/OCc2ccc(C3CCCCC3)c(C(F)(F)F)c2)ccc1CN1CC(C(=O)O)C1
Z-AUC: -0.0137 (inactive) | Z-AUC [1]: -0.327 | Z-AUC (measured here: PEO4 Z-AUC): 0.118

CC1=C(c2ccc(O)cc2)[C@H](c2ccc(OCCN3CCCCC3)cc2)Oc2cc(O)ccc21
Z-AUC: 0.716 (inactive) | Z-AUC [1]: 0.402 | Z-AUC (measured here: PEO4 Z-AUC): -0.752

COc1ccc(-c2ccc3c(N4CCOC[C@@H]4C)nc(N4CCOC[C@@H]4C)nc3n2)cc1CO
Z-AUC: 1.14 (inactive) | Z-AUC [1]: 0.497 | Z-AUC (measured here: PEO4 Z-AUC): 0.69

O=C(CCCCCCNC(=O)c1cnc(N(c2ccccc2)c2ccccc2Cl)nc1)NO
Z-AUC: 0.102 (inactive) | Z-AUC [1]: -0.152 | Z-AUC (measured here: PEO4 Z-AUC): -0.286

Nc1nc2cc(-c3ccc4ncc(C(=O)N5CCOCC5)n4c3)ccc2o1
Z-AUC: 1.25 (inactive) | Z-AUC [1]: 0.336 | Z-AUC (measured here: PEO4 Z-AUC): 0.353

C=CC(=O)N[C@H]1CN(c2nc(Nc3cn(C)nc3OC)c3ncn(C)c3n2)C[C@@H]1F
Z-AUC: 0.581 (inactive) | Z-AUC [1]: 0.0382 | Z-AUC (measured here: PEO4 Z-AUC): 0.231

Nc1ccc(F)cc1NC(=O)c1ccc(CNC(=O)/C=C/c2cccnc2)cc1
Z-AUC: -1.13 (inactive) | Z-AUC [1]: -0.9 | Z-AUC (measured here: PEO4 Z-AUC): -0.779

Cc1ccc(-n2nc(C(C)(C)C)cc2NC(=O)NCc2cc(F)ccc2Oc2ccc3c(cnn3CCO)c2)cc1
Z-AUC: 1.04 (inactive) | Z-AUC [1]: 0.682 | Z-AUC (measured here: PEO4 Z-AUC): 0.464

Cc1cc(OCCCc2c3n(c4c(-c5c(C)nn(C)c5C)c(Cl)ccc24)[C@H](C)CN(c2cn(C)c4ccc(C(=O)O)cc24)C3=O)cc(C)c1Cl
Z-AUC: 1.46 (inactive) | Z-AUC [1]: 0.906 | Z-AUC (measured here: PEO4 Z-AUC): 1.25

CCN(C)S(=O)(=O)Nc1ccc(F)c(C(=O)c2c[nH]c3ncc(-c4cnc(C5CC5)nc4)cc23)c1F
Z-AUC: 0.933 (inactive) | Z-AUC [1]: 0.554 | Z-AUC (measured here: PEO4 Z-AUC): 0.574

[2H]C([2H])([2H])C(O)([C@@H](C)/C=C/[C@@H](C)[C@H]1CC[C@H]2/C(=C/C=C3C[C@@H](O)C[C@H](O)C3)CCC[C@]12C)C([2H])([2H])[2H]
Z-AUC: 1.18 (inactive) | Z-AUC [1]: 0.263 | Z-AUC (measured here: PEO4 Z-AUC): 0.327

CCCS(=O)(=O)c1nc(NC2CC2)cc(-c2ccc3c(ccn3C3CC(C)(C)NC(C)(C)C3)c2)n1
Z-AUC: -1.38 (inactive) | Z-AUC [1]: -1.22 | Z-AUC (measured here: PEO4 Z-AUC): -1.57

Reference: PubChem BioAssay (NCATS)
